The panel holds about 79,000 compounds, 15% with a hit somewhere; the sample as a whole holds those more often. No stated cut-off is given here; in the data, active means growth inhibition above about 70%; inactive means the rest.
Legend:
[1] = NCI Yeast Anticancer Drug Screen. Data for the rad50 strain (AID 155);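 further: 0% = growth of vehicle-only cultures of the same strain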; details: S. cerevisiae rad50 strain growth inhibition; at 50.0 µM; hits give high values
How it was run: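 Relative growth inhibition (compound vs vehicle) was measured in yeast with a defined repair-gene alteration.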

[2] = NCI Yeast Anticancer Drug Screen. Data for the mec2-1 strain (AID 157); details: S. cerevisiae mec2-1 strain, at 50.0 µM, hits give high values
How it was run: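 Cells of the genetically defined mec2-1 yeast strain are incubated with test compound. Inhibition of growth is calculated against vehicle-treated controls.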

[3] = NCI Yeast Anticancer Drug Screen. Data for the sgs1 mgt1 strain (AID 161);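 further: 0% = growth of cultures given vehicle only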; details: S. cerevisiae sgs1 mgt1 strain, at 50.0 µM, hits give high values
How it was run: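 Mutant yeast exposed to compound; growth scored against vehicle-only wells.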

[4] = NCI Yeast Anticancer Drug Screen. Data for the cln2 rad14 strain (AID 165);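 further: 0% = growth equal to vehicle treated cultures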; details: S. cerevisiae cln2 rad14 strain, at 50.0 µM, hits give high values
How it was run: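 The screen exposed genetically defined yeast (cln2 rad14) to test compounds and scored growth inhibition relative to vehicle-treated controls.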

[5] = NCI Yeast Anticancer Drug Screen. Data for the bub3 strain (AID 167); details: S. cerevisiae bub3 mutant strain, at 50.0 µM, hits give high values
How it was run: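 Screening used yeast with an engineered genetic alteration affecting cell cycle control. Compound-exposed cultures were compared with vehicle cultures, and reduced growth was taken as inhibition.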

[6] = NCI Yeast Anticancer Drug Screen. Data for the mlh1 rad18 strain (AID 175); details: S. cerevisiae mlh1 rad18 strain growth inhibition; at 50.0 µM; hits give high values
How it was run: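 Compound-treated yeast growth, normalised to vehicle controls. Strain bears defined DNA repair mutations.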

Measured: growth inhibition

Cc1cc(C)c2c(ccc3ccccc32)n1
inactive: [1] -43.9% | [2] -21.4% | [3] -23.4% | [4] -5.75% | [5] -19.9% | [6] -33.5%

CN(C)c1ccc(-c2c3ccc(Cl)cc3nc3ccc(Br)cc23)cc1
inactive: [1] -1.3% | [2] -1.9% | [3] -18.1% | [4] -4.3% | [5] -1% | [6] -8.9%

COc1ccc(C)cc1NC(=S)NC(=O)C(C)Oc1ccccc1 (stereo not drawn)
inactive: [1] 11.8% | [2] 46.5% | [3] 59.5% | [4] -27% | [5] 28.6% | [6] 32.9%

Cn1ccc2c3ccn(C)c3ccc21
inactive: [1] -15.8% | [2] 9.4% | [3] -5.25% | [4] 56.7% | [5] -19.9% | [6] 23.1%

Cc1ccc2cc(N)ccc2c1
inactive: [1] -2.9% | [2] 8.05% | [3] 2.9% | [4] -9.85% | [5] 20.1% | [6] 23.1%

O=C(COc1ccc(Cl)cc1)Nc1cccc([N+](=O)[O-])c1
inactive: [1] 2.55% | [2] 17.1% | [3] 2.45% | [4] -5.7% | [5] 18.9% | [6] 6.7%

CN(C)CC(CN(C)C)C(=O)c1ccc(OC2OC(CO)C(O)C(O)C2O)cc1 (stereo not drawn)
inactive: [1] -4.95% | [2] -3.15% | [3] -18.4% | [4] 5.15% | [5] -9.35% | [6] 2.05%

Cc1cc(NS(=O)(=O)c2ccc(NC(=O)c3ccc(Cl)c4c(Nc5ccc(S(=O)(=O)N=C(N)N)cc5)c5ccccc5nc34)cc2)no1
inactive: [1] 29.9% | [2] 42.1% | [3] 31.6% | [4] 34.5% | [5] 26.4% | [6] 53.5%

CC(=O)Nc1ccc(F)c(N)c1
inactive: [1] -3.2% | [2] -13.2% | [3] 8.7% | [4] -11.9% | [5] -9.1% | [6] 15.1%

CCCCC(=O)OCC(=O)[C@]1(O)Cc2c(O)c3c(c(O)c2[C@@H](OC2CC(NC(=O)C(F)(F)F)C(O)C(C)O2)C1)C(=O)c1c(OC)cccc1C3=O (stereo partly drawn)
inactive: [1] 19.5% | [2] 21.3% | [3] 29.9% | [4] 4.9% | [5] 53% | [6] 30.8%

COC(=O)c1cc(Cl)ccc1OCC(=O)NCc1ccc(Cl)cc1
inactive: [1] 9.1% | [2] -3.3% | [3] 11.8% | [4] -5.85% | [5] -26.1% | [6] 12.1%

CCCNC(=S)/N=C\c1c(O)c2ccccc2oc1=O
inactive: [1] -38.8% | [2] -56.8% | [3] -35% | [4] -0.45% | [5] -0.2% | [6] -5.4%

COc1ccc(/C(C)=N/NC(=O)CC(=O)N(C(=O)c2ccccc2)c2ccc(C)cc2)cc1
inactive: [1] -8.45% | [2] -36% | [3] -6.5% | [4] 8.15% | [5] -27.2% | [6] -17.9%

COC(=O)/C=C1\CCC2C3CC=C4C=C(N5CCCC5)CCC4(C)C3C(=O)CC12C (stereo not drawn)
inactive: [1] -7.6% | [2] 16.1% | [3] 18.6% | [4] -9.6% | [5] -12.4% | [6] -18.2%

CCCCCC1CCC(OC(=O)NC)CC1 (stereo not drawn)
inactive: [1] 2% | [2] 9.85% | [3] -0.6% | [4] -19.9% | [5] 25.4% | [6] -6.95%

O=C(CCc1ccc(O)cc1)c1c(O)cc(O)cc1O
inactive: [1] -5.3% | [2] -29.9% | [3] -11.3% | [4] 12.9% | [5] -11.2% | [6] -9.05%

CCNc1ccc(C)cc1
inactive: [1] 55.4% | [2] -4.1% | [3] 0.1% | [4] -14% | [5] -5.15% | [6] 33.5%

C=CCc1cc(N)ccc1O
inactive: [1] 15.9% | [2] 8.9% | [3] 11.8% | [4] 11.8% | [5] 11.7% | [6] 7.9%

COC(=O)C1C(=O)C=C(O)C2CCCCC21 (stereo not drawn)
inactive: [1] 2.05% | [2] -2.85% | [3] -0.35% | [4] -63% | [5] -30.9% | [6] 2.5%

CC(C)CC(O)C(CC(=O)Nc1ccccc1)S(=O)(=O)c1ccccc1 (stereo not drawn)
inactive: [1] -21.9% | [2] -16.4% | [3] -6.3% | [4] -28.6% | [5] -15.1% | [6] -11.8%

CC(O)(c1ccncc1)c1cc2ccccc2n1S(=O)(=O)c1ccccc1 (stereo not drawn)
inactive: [1] 2.2% | [2] 2.65% | [3] 14.8% | [4] -20.1% | [5] 1.95% | [6] 6.15%

Cc1ccc(S(=O)(=O)NN=C2C(C)(C)C(=O)C2(C)C)cc1
inactive: [1] -1.5% | [2] -1.1% | [3] -32.9% | [4] 32.1% | [5] -2.25% | [6] -6.45%

COc1ccc2c(c1)CCC1C2CCC2(C)C(=O)C(n3cnc4c(=S)nc[nH]c43)CC12 (stereo not drawn)
inactive: [1] 42.3% | [2] 24.4% | [3] 50% | [4] 34.5% | [5] 14.2% | [6] 51.8%

— PubChem BioAssay (NCI)
